Assay [1] can be described thus: Cell Viability - HUV-EC-C (AID 542).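 Also: cells exposed to compound for 40 hours; % is scaled to controls: 0 for no effect and ±100 for the full control effect; nearly all actives have a fitted effect of over 35% in size.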 A digest of the protocol:
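qHTS cytotoxicity: HUV-EC-C, 1000 cells/well, 5 hr settle, compound 40 hr 37 °C, CellTiter-Glo, luminescence. AC50 via Hill equation.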

Assay [2] is described as follows: Cell Viability - SH-SY5Y (AID 544).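 Also: cells exposed to compound for 40 hours; 0% = DMSO alone and -100% = 100 µM tamoxifen; nearly all actives have a fitted effect of over 55% in size.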 In a few lines: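 Luminescent ATP read-out (CellTiter-Glo) measures loss of viable SH-SY5Y neuroblastoma cells after 40 hr compound exposure at 37 °C. AC50 values derive from standard Hill modelling of qHTS concentration-response data.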
A short description of assay [3]: Cellular Toxicity (caspase-3) SHSY5Y (AID 657). In a few lines: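 Luminescent Caspase-Glo 3/7 read-out, 1 hr room temperature, follows 16 hours of compound treatment of SH-SY5Y cells at 37 °C. Normalization: DMSO basal, 10 uM staurosporine as 100%; AC50 values from Hill-equation concentration-response fits.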
A short description of assay [4]: Cellular Toxicity (caspase-3) SK-N-SH (AID 661).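 Also: 0% = DMSO basal and 100% = 10 µM staurosporine.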 In a few lines: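 Human neuroblastoma SK-N-SH, 1500 cells/well, 5 hr pre-incubation, then compound 16 hr, 37 °C. Caspase-Glo 3/7 reagent, 1 hr RT, luminescence. Norm. to DMSO/10 uM staurosporine; Hill-fit AC50.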
A short description of assay [5]: Cellular Toxicity (caspase-3) H-4-II-E (AID 663).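 Also: 0% = DMSO basal and 100% = 100 µM tamoxifen.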 Particulars: Potency: caspase-3 activation. A digest of the protocol: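 Rat hepatoma H-4-II-E cells (1500/well) plated 5 hr, then exposed to compound titrations for 16 hr at 37 °C. Caspase-Glo 3/7 luminescence read after 20 min at RT; data normalized to DMSO and 100 uM tamoxifen, AC50 from Hill fits.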
The nature of assay [6]: MultiTox-Fluor Cytotoxicity Assay - LYMP1-001 - Dead Cells (AID 946).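 Also: 0% = DMSO and 100% = tetraoctylammonium bromide.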 In a few lines: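 In this qHTS, 15 uM tetraoctylammonium bromide defined 100% and DMSO defined basal activity. Lymphoblastoid cells (LYMP1-001, 2500 per well) received compound for 16 hr at 37 C before a fluorogenic dead-cell substrate readout at 485/520 nm.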
Assay [7] in a line: Cell Viability - LYMP1-002 - Assay at 16 hr (AID 948).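 Also: 0% = DMSO alone and full effect = 92 µM tetraoctylammonium bromide.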 A digest of the protocol:
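ATP luminescence (CellTiter-Glo) was measured after 16 hr compound exposure at 37 C of 2500 lymphoblastoid LYMP1-002 cells per well. Concentration-response curves were fitted with the Hill equation to give AC50.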

A short description of assay [8]: MultiTox-Fluor Cytotoxicity Assay - LYMP1-002 - Live Cells (AID 955). Also: % is scaled to controls: 0 for no effect and ±100 for the full control effect. In a few lines: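 Read-out is live-cell protease activity (cell-permeant GF-AFC substrate, fluorescence Ex/Em=405/510), where a decrease indicates acute toxicity. Human lymphoblastoid cells were treated 16 hours at 37 C in a concentration series, and AC50 values came from standard Hill modelling.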

Assay [9] is described as follows: Cell Viability - LYMP2-013 (AID 970).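 Also: series mostly up to about 92 µM; 0% = DMSO only and full inhibition = tetraoctylammonium bromide control; nearly all actives have a fitted effect of over 55% in size.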 In a few lines:
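qHTS; 2500 lymphoblastoid cells/well; 5 hr 37 C settle; cpd 24 hr 37 C; CellTiter-Glo, 30 min RT; luminescence. AC50 = Hill fit.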

The nature of assay [10]: Cell Viability - LYMP2-017 (AID 972). Also: series mostly up to about 92 µM; % is scaled to controls: 0 for no effect and ±100 for the full control effect; nearly all actives have a fitted effect of over 55% in size. In a few lines: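 2500 cells/well, 5 h 37 C; cpd 24 h 37 C in complete medium; CellTiter-Glo, 30 min RT; luminescence (ATP). AC50 via Hill fit, qHTS.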
A short description of assay [11]: Cell Viability - LYMP2-007 (AID 979).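 Also: cells exposed to compound for 24 h before reading; 0% = DMSO only and the negative end = 92 µM tetraoctylammonium bromide; nearly all actives have a fitted effect of over 60% in size.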 In a few lines: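 Luminescent ATP signal (CellTiter-Glo) serves as the viability read-out after 24 hr compound treatment of lymphoblastoid cells in complete medium at 37 C. Concentration-response data were fitted to the Hill equation to give AC50 values.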
Assay [12] can be described thus: Cell Viability - LYMP2-010 (AID 981). Also: % is scaled to controls: 0 for no effect and ±100 for the full control effect; nearly all actives have a fitted effect of over 55% in size. In a few lines:
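Luminescent ATP signal (CellTiter-Glo) served as the viability read-out. Cells of the human lymphoblastoid line were treated with compound over a concentration range for 24 hours at 37 C, and AC50 values came from Hill-equation modeling.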

Assay [13] is described as follows: Cell Viability - LYMP2-012 (AID 982).
Assay [14] is described as follows: Cell Viability - LYMP2-018 (AID 985).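 Also: compound exposure lasted 24 hr at 37 °C; plate controls were DMSO only for no effect and tetraoctylammonium bromide at 92 µM for full effect; nearly all actives have a fitted effect of over 50% in size.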 A digest of the protocol:
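Luminescent ATP signal (CellTiter-Glo, read after 30 min at room temperature) reports viable cells after 24 hr compound treatment at 37 C. Concentration-response data were fitted to the standard Hill equation for AC50.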

A short description of assay [15]: Cell Viability - LYMP2-020 (AID 986). A digest of the protocol:
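Luminescent ATP signal (CellTiter-Glo, 30 min at room temperature) is the read-out after 24 h compound treatment of lymphoblastoid cells at 37 C. AC50 values come from Hill-equation fits across concentrations.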

Assay [16] in a line: Cell Viability - LYMP2-022 (AID 987). A digest of the protocol: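 qHTS: human lymphoblastoid cells 2500/well; 5 hr 37 C; cpd added; 24 hr 37 C; CellTiter-Glo, 30 min RT; luminescence. AC50 via Hill fit; tetraoctylammonium bromide positive ctrl.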
Assay [17] in a line: Cell Viability - LYMP2-024 (AID 988).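 Also: plate controls were DMSO only for no effect and 92 µM tetraoctylammonium bromide for full effect; nearly all actives have a fitted effect of over 60% in size.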 In a few lines: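 Steps: seed 2500 cells/well, 5 hr 37 C; add compound, 24 hr 37 C; add CellTiter-Glo, 30 min room temperature; read luminescence. AC50 derived by Hill modelling of concentration-dependent ATP loss.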
Assay [18] can be described thus: qHTS assay for small molecule antagonists of retinoid X receptor alpha signaling (AID 588546).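 Also: cells stimulated with 9-cis-retinoic acid as agonist; % is scaled to controls: 0 for no effect and ±100 for the full control effect.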 Particulars: HEK293T RXRa-UAS-bla, beta-lactamase ratio, antagonist mode; measured here: W530 green channel, cytotoxicity proxy. A digest of the protocol: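 Beta-lactamase reporter inhibition, read as CCF4 fluorescence ratio (ex 405, em 460/530 nm) after 2 h at RT. HEK293T UAS-bla cells, 2500/well, were stimulated with 9-cis-RA at 500 or 100 nM final alongside test compound for 18 h at 37 C.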
In general terms: qHTS replaces the single test concentration by a dilution series.

A short description of assay [19]: qHTS assay for small molecule agonists of the antioxidant response element (ARE) signaling pathway measured by Nrf2-dependant transcriptional activity - cell viability counter screen (AID 720653; active = well fitted curve in the direction sought with a large enough effect in the repeat runs; an effect the other way counts as inactive or inconclusive; also: % is scaled to controls: 0 for no effect and ±100 for the full control effect). Particulars: ARE-bla HepG2 viability, CellTiter-Glo ATP luminescence, 16 h; max response: stronger effect = lower value. In a few lines: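 ARE-bla HepG2 cells treated with compounds for 16 h at 37C; this counter screen measures viability as intracellular ATP by CellTiter-Glo luminescence after 30 min at room temperature.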

The nature of assay [20]: qHTS assay for cell viability of HEK293 cells (AID 743288). Also: nearly all actives have a fitted effect of over 50% in size. Also: potency is read from the fitted curve at half-maximal effect. As to max response: % is scaled to controls: 0 for no effect and ±100 for the full control effect. Conditions: ATP luminescence (CellTiter-Glo), 18 h; max response: stronger effect = lower value. A digest of the protocol: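 Total intracellular ATP, measured with a luciferase-coupled reagent, indicates the number of viable HEK293 cells. Exposure to test chemicals lasts 18 h at 37 C in 1,536-well format at 2,000 cells/well.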

Data on 10 compounds can be found in PubChem BioAssay (NCATS).

Where “and” joins values, the source holds several entries; their conditions need not be identical. Equal values may be shown once. Records with an inconclusive call do not appear. Calls of active or inactive are those of the source. Unless noted, calls follow the shape of the dose curve; as a rule, active = well fitted curve in the direction sought with a large enough effect; inconclusive = small, poorly fitted or top-dose-only effect, or another doubt; inactive = no such curve, though single readings can be large; an effect the other way counts as inactive or inconclusive.

For `Cc1cccc([N+](=O)[O-])c1C`, the compound was called inactive in assay [1], in assay [3] and in [4]. Further, the Potency result in assay [2], in assay [5], in [6], in [7], in assay [8] and in assay [9] was “inactive” throughout. The Potency entry in [10], in assay [11], in assay [12], in assay [13], in [14] and in assay [15] was “inactive” in each case. In addition, the Potency entry in assay [16] and in assay [17] was “inactive” in each case. The max response in [18] was -3.46% and -5.25%; in assay [19], 4.89% (inactive) and -2.35% (inactive); in [20], -3.29% (inactive) and 4.27% (inactive).

`CC(=O)OC/C=C(\C)CCC=C(C)C`: the outcome in assay [1], in assay [3] and in [4] was inactive. In addition, the Potency entry in [2], in assay [5], in assay [6], in assay [7], in assay [8] and in assay [9] was “inactive” each time. The Potency entry in assay [10], in assay [11], in [12], in assay [13], in [14] and in [15] was “inactive” each time. Besides, the Potency result in assay [16] and in assay [17] was “inactive” each time. Further, the max response in [18] was -3.71% and -6.77%; in [19], -2.65% (inactive) and 12.5% (inactive); in [20], -10.3% (inactive) and 5.2% (inactive).

For `O=[N+]([O-])c1cccc(Cl)c1Cl`, the compound was called inactive in assay [1], in assay [3] and in assay [4]. The Potency entry in assay [2], in assay [5], in assay [6], in assay [7], in [8] and in assay [9] was “inactive” throughout. The Potency result in assay [10], in assay [11], in assay [12], in assay [13], in assay [14] and in [15] was “inactive” each time. Also, the Potency result in assay [16] and in assay [17] was “inactive” throughout. Besides, the max response was 3.16% and 3% in [18]; 3.32% (inactive) and 9.85% (inactive) in assay [19]; -3.06% (inactive) and -4.76% (inactive) in [20].

As for `C=Cc1ccccc1Cl`, the compound was called inactive in assay [1], in [3] and in [4]. The Potency entry in assay [2], in assay [5], in assay [6], in assay [7], in [8] and in assay [9] was “inactive” throughout. Further, the Potency entry in assay [10], in [11], in assay [12], in assay [13], in assay [14] and in assay [15] was “inactive” throughout. The Potency result in assay [16] and in [17] was “inactive” in each case. Besides, the max response in assay [18] is -3.63%; in assay [19], -2.6% (inactive); in assay [20], 6.21% (inactive).

`Cc1ccc(N)c([N+](=O)[O-])c1`: the compound was classed as inactive in assay [1], in [3] and in assay [4]. For the same compound, the Potency entry in assay [2], in assay [5], in assay [6], in [7], in assay [8] and in assay [9] was “inactive” in each case. The Potency entry in assay [10], in assay [11], in assay [12], in assay [13], in assay [14] and in [15] was “inactive” in each case. Also, the Potency result in assay [16] and in assay [17] was “inactive” in each case. The max response in [18] was -10.8% and -10%; in assay [19], -14.8% (inactive) and -1.11% (inactive); in assay [20] it was -10.6% (inactive) and -7.86% (inactive).

Take `c1ccc2c(c1)[nH]c1ccccc12`: the outcome in [1], in assay [3] and in assay [4] was inactive. Also, the Potency result in assay [2], in assay [5], in assay [6], in [7], in assay [8] and in assay [9] was “inactive” throughout. Moreover, the Potency result in assay [10], in assay [11], in assay [12], in assay [13], in [14] and in assay [15] was “inactive” in each case. Moreover, the Potency entry in assay [16] and in assay [17] was “inactive” in each case. Also, the max response in assay [18] is -0.129% and 3.48%; in assay [19] it was -11% (inactive) and -21.8% (inactive); in [20] it was -7.42% (inactive) and -16.3% (inactive).

Regarding `S=C1NC=NC2N=CNC12` (configuration not stated), the result in assay [1], in [3] and in assay [4] was inactive. Moreover, the Potency result in [5], in [6], in assay [8], in assay [9], in assay [10] and in assay [11] was “inactive” each time. Moreover, the Potency result in assay [12], in assay [13], in assay [14], in assay [15], in [16] and in assay [17] was “inactive” in each case. For the same compound, in assay [18], the max response is 4.27%. In assay [20], the Potency is 2240 nM (active).

Take `CCC(O)OC(O)CC` (configuration not stated): the result in assay [1], in assay [3] and in assay [4] was inactive. The Potency entry in assay [2], in [5], in assay [6], in assay [7], in assay [8] and in assay [9] was “inactive” each time. Further, the Potency result in assay [10], in assay [11], in [12], in assay [13], in [14] and in assay [15] was “inactive” each time. For the same compound, the Potency entry in assay [16] and in assay [17] was “inactive” each time. Moreover, the max response in assay [18] was -6.87% and -7.76%; in assay [19], 1.91% (inactive) [middle of 4 runs]; in assay [20] it was -2.73% (inactive) [middle of 4 runs].

On to `CCCCCCCCCCCCCCC1CO1` (configuration not stated), for which the outcome in [1], in assay [3] and in [4] was inactive. The Potency entry in assay [2], in assay [5], in assay [6], in assay [7], in [8] and in assay [9] was “inactive” in each case. In addition, the Potency entry in [10], in [11], in assay [12], in [13], in assay [14] and in assay [15] was “inactive” each time. The Potency entry in assay [16] and in assay [17] was “inactive” throughout. Also, the max response is -4.45% and -4.75% in assay [18]; -2.08% (inactive) and 0.668% (inactive) in [19]; -3.91% (inactive) and -17.2% (inactive) in assay [20].

As to `Clc1cc(Cl)c(Cl)cc1Cl`, the outcome in assay [1], in assay [3] and in assay [4] was inactive. Moreover, the Potency entry in assay [2], in assay [5], in assay [6], in [7], in assay [8] and in assay [9] was “inactive” throughout. Moreover, the Potency result in assay [10], in assay [11], in assay [12], in assay [13], in [14] and in assay [15] was “inactive” in each case. Besides, the Potency result in [16] and in assay [17] was “inactive” in each case. Besides, the max response is -13.2% and -12.3% in assay [18]; 2.91% (inactive) and 4.61% (inactive) in assay [19]; 3.48% (inactive) and -4.31% (inactive) in assay [20].
